Rows were chosen to be rich in hits. Some 12% of all compounds tested hit in one or more screens of this group.
NS1 function inh: qHTS Assay for Inhibitors of Influenza NS1 Protein Function; Potency, µM (top dose mostly 46.1 µM), for the others: at the top dose activity, positive = more growth; 0.4% of 270,000 active; AID 2326, 2010; calls by dose curve; further: actives are rising curves; nearly all actives have a fitted effect of over 50% in size
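Compounds were scored for reversing the slow growth caused by influenza A NS1 in S. cerevisiae, measured by optical density at 600 nm. Assay medium contained 2% galactose at pH 6.0; NS1-free yeast of the same strain were the positive control.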
Pf growth 48h: Primary qHTS for delayed death inhibitors of the malarial parasite plastid, 48 hour incubation. Potency, µM (series often up to 28.7 µM), inactives show top-dose activity change, negative = inhibition, usual class: inhibitors. 5.9% of 310,000 active. P. falciparum luciferase growth in erythrocytes, 48 h; further: on the % scale 0 is the no-effect control and ±100 the full control effect
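Here the parasites carry a stable luciferase gene and grow inside erythrocytes in Albumax-based RPMI medium with compound for one erythrocytic cycle. Activity is scored as loss of luminescent signal.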
Pf growth 96h: Primary qHTS for delayed death inhibitors of the malarial parasite plastid, 96 hour incubation | Potency, µM (highest dose often 28.7 µM), for inactives: at the highest dose activity change, negative = inhibition, hits mostly inhibitors | 6.9% of 320,000 active | P. falciparum luciferase reporter growth, 96 h | AID 504834, 2011; further: on the % scale 0 is the no-effect control and ±100 the full control effect
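Two-generation exposure (96 h) targets delayed-death phenotype. Reporter parasites carrying integrated firefly luciferase, in red cells at 2% hematocrit and 0.05% parasitemia final, kept at 37 C, 5% CO2; luminescence loss indicates inhibition.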
AMA1-RON2 inh: qHTS for Inhibitors of AMA1-RON; Towards Development of Antimalarial Drug Lead: Primary Screen. AlphaScreen AMA1-biotinylated RON2 peptide binding. Potency, µM (titrated, usually from 58.2 µM), inactives show top-dose activity change, negative = inhibition, actives largely listed as inhibitors. 0.2% of 360,000 active;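 further: 0% = vehicle wells and -100% = peptide control; nearly all actives have a fitted effect of over 45% in size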
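AMA1 (3D7) with his tag at 25 nM final met compounds first, then biotinylated RON2 peptide at 25 nM; detection used donor plus acceptor beads, 10 µg/mL apiece, read by AlphaScreen after 30 min at room temperature.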
HCV inhibitor: qHTS Assay for Inhibitors of Hepatitis C Virus (HCV) | 3.4% of 340,000 active | Huh7.5.1 HCVcc-Cre infection, luciferase reporter, 44 h | AID 651820, 2012 | Potency, µM (series often up to 41.8 µM), for the others: at the top dose activity change, negative = inhibition, usual class: inhibitors; further: on the % scale 0 is the no-effect control and ±100 the full control effect
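Antiviral activity was scored by luciferase reporter output from cells infected with HCVcc-Cre (~0.5 moi) in presence of compound, 44 h infection period, cells seeded 1,000/well 4 h prior.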
SARS PLP yeast: qHTS of Yeast-based Assay for SARS-CoV PLP. Potency, µM (series often up to 32.9 µM), for the others: at the highest dose activity, positive = growth rescue, hits mostly activators. 0.19% of 330,000 active. S. cerevisiae expressing SARS-CoV PLpro, growth rescue; calls by dose curve; further: 0% is about no effect; nearly all actives have a fitted effect of over 55% in size
* = called active by the depositor; ? = inconclusive; · = not tested or not shown; [ ] = remark or other dose. Unless noted, the call rests on the fitted dose curve; in most records, active means well fitted curve in the direction sought with a large enough effect; inconclusive means small, poorly fitted or top-dose-only effect, or another doubt; inactive means no such curve, though single readings can be large; an effect the other way counts as inactive or inconclusive. Potency means the concentration at half of the fitted maximal effect.

SMILES	NS1 function inh	Pf growth 48h	Pf growth 96h	AMA1-RON2 inh	HCV inhibitor	SARS PLP yeast
COc1ccc(C(=O)O/N=C(\N)c2ccc(OC)c(OC)c2)c(OC)c1	-8%	75%	-9%	2%	13µM*	-4%
O=C(CC1C(=O)N(c2ccc(Cl)cc2)C(=S)N1CCc1ccncc1)Nc1ccc(F)cc1 (stereo unspecified)	17%	?	?	0%	20%	-7%
CN1C(=O)N(C)C2(c3ccccc3)Nn3c(s/c(=C/c4ccccc4F)c3=O)=NC12c1ccccc1 (stereo unspecified)	-1%	3%	·	·	12%	5%
Cc1nc2oc3c(NCc4ccccc4)ncnc3c2c2c1COC(C)(C)C2	-50%	12µM*	?	-3%	-30%	12%
COC(=O)N/N=C/c1cc(N=Nc2ccccc2)ccc1O	-3%	?	?	71%	-10%	-1%
CC(C)(CNCc1ccccc1)NS(=O)(=O)c1ccc(Cl)cc1	·	·	·	-4%	14%	-2%
Clc1ccc(CN2C3=NCCN3c3ccccc32)cc1Cl	-54%	?	-26%	-15%	10µM*	-1%
O=C(NCCN1CCOCC1)c1cc(-c2ccccc2)nc2ccccc12	·	·	·	-5%	·	·
CCOC(=O)c1nn(-c2ccc(F)cc2)c(=O)c(C#N)c1C	6%	-3%	?	-15%	1%	2%
COc1ccc(-c2nnc(SCC(=O)NC(C)C)n2CC2CCCO2)cc1OC (stereo unspecified)	4%	10%	3.3µM*	-12%	7%	6%
C=C(C)CN(CC)C(=O)CSc1ccc(S(=O)(=O)N2CCN(C)CC2)cn1	·	10µM*	?	-15%	1%	-6%
CC(=O)N/C(=C\c1ccccc1)C(=O)OCc1cccc(S(=O)(=O)N(C)C)c1	0%	?	?	-5%	?	2%
Cc1ccc2c(c1)S(=O)(=O)N(C)C(c1ccccc1)=C2	·	·	·	9%	-17%	·
CC(=O)OCC=C1CCC2C3CC(C)C4=CC(=O)CCC4(C)C3C(O)CC12C (stereo unspecified)	·	·	·	-3%	-10%	·
Cc1ccc(CN2C3CCCC2CC(NC(=O)c2ccc(C)cc2)C3)cc1 (stereo unspecified)	-2%	?	-1%	-3%	32µM*	-1%
Cc1cc(OCC(=O)C(C)(C)C)c2c(-c3ccccc3)cc(=O)oc2c1	4%	11%[0.00184 µM]	-21%	8%	?	0%
CC1CCN(CCc2nc3cc(NC(=O)COc4ccc(Cl)cc4)ccc3n2C)CC1	-8%	?	3.3µM*	19%	11µM*	-8%
Clc1ccc(-c2nnc3n2-c2ccccc2SC3)cc1	1%	33%	15%	18%	-25%	-1%
O=[N+]([O-])c1cccc(N/N=C/c2cc([N+](=O)[O-])ccc2O)c1	·	-13%	3%	-1%	-19%	-16%
CCCCn1c(N)c(N(CCOC)C(=O)COc2ccc(Cl)cc2)c(=O)[nH]c1=O	·	-27%	3%	1%	17%	0%
CC(C)Oc1cccc(C(=O)C2CCCN(Cc3cccn3-c3cccnc3)C2)c1 (stereo unspecified)	2%	?	12µM*	-21%	11µM*	12%
C#CCOCCOCCOCCNc1nc(N2CCN(C(=O)C(Cc3cc4ccccc4[nH]3)n3cc(C(N)Cc4ccc(O)cc4)nn3)CC2)nc(N2CCN(C(=O)C(Cc3cc4ccccc4[nH]3)n3cc(C(N)Cc4ccc(O)cc4)nn3)CC2)n1 (stereo unspecified)	16%	2.3µM*	?	?	4%[8.37 µM]	-2%
CCc1cccc(NC(=O)C2CCCN2S(=O)(=O)c2ccc3c(c2)CC(C)N3C(C)=O)c1 (stereo unspecified)	3%	12µM*	?	6%	-21%	4%
CCN(CC)S(=O)(=O)c1cccc(NC(=O)C2SC(=Nc3ccc(C)cc3C)C(C(=O)NCC3CCCO3)=C2N)c1 (stereo unspecified)	?	9.3µM*	·	36%	12%	-1%
CCOC(=O)c1c(-c2ccccc2)nc2ccc(Cl)cn12	-45%	10%	2%	0%	-28%	-24%
SMILES	NS1 function inh	Pf growth 48h	Pf growth 96h	AMA1-RON2 inh	HCV inhibitor	SARS PLP yeast
CCOC(=O)N/N=C/c1ccc(OCCSc2ccc(Cl)cc2)c(OC)c1	-1%	5.2µM*	2.1µM*	-6%	?	12%
CCCC1=Nc2cc(C(=O)NCCCOC(C)C)ccc2Sc2ccccc21	18%	12µM*	10%	-11%	?	-1%
Cc1c(C(=O)N2CCOCC2)sc(NC(=O)CCl)c1C#N	-3%	2.1µM*	-23%	-4%	-9%	1%
CCOc1ccc(NC(=O)CN(C)C(=O)C2CCN(C(=O)c3ccc(Cl)cc3)CC2)cc1OCC	·	?	9%	0%	-14%	-12%
O=C(O)CC1(C(=O)O)CCCCC1	1%	·	·	·	·	·
CCc1ccc(CNC(=O)Cc2ccc(NC(=O)C3=C(C)OCCS3)cc2)cc1	8%	126%	12µM*	4%	-27%	-4%
C#CCOCCOCCOCCNc1nc(N2CCN(C(=O)CCCCCCCCCCNC(=O)Cn3cc(CCCCCN)nn3)CC2)nc(N2CCN(C(=O)CCCCCCCCCCNC(=O)[C@H]([C@@H](C)CC)n3cc(CCCCCN)nn3)CC2)n1	·	10µM*	?	?	?	6%
Cc1ccc(-n2c(C3CC3c3ccc(Cl)cc3)n[nH]c2=S)cc1 (stereo unspecified)	18%	·	9.3µM*	48%	6%	?
CC(C)(C)c1ccc(C(=O)Nc2ccc(NC(=O)C(=O)O)cc2)o1	2%	5%	10%	0%	-5%	-1%
Cc1ccc(-n2c(=O)[nH]c3c(C(N)=O)nc(CC(C)C)nc32)cc1	4%	?	1.7µM*	19%	?	1%
NC(=O)c1ccc(OCC(F)(F)C(F)(F)C(F)(F)C(F)(F)C(F)(F)C(F)F)cc1	-5%	7%	12µM*	-4%	0%	-16%
C[N+](C)(C)CCO	-9%	·	·	·	·	·
CC(C)(C)C1N=C(c2ccc3ccccc3c2)OC1=O (stereo unspecified)	·	28%	22%	-4%	17%	-6%
Cc1[nH]nc(C(=O)NN=Cc2ccccc2Cl)c1N=NN(C)C	·	·	·	3%	-15%	·

Assay outcomes: PubChem BioAssay, National Center for Advancing Translational Sciences (NCATS)
